A short description of assay [1]: ACEA_ER_80hr: ACEA Biosciences xCELLigence Real-Time Cell Analysis on Estrogen Receptor Agonism for Proliferation (AID 2282667; active means hit-call score of the fitted dose curve at least 0.9, where 1 is the maximum). Conditions: T47D proliferation, impedance (xCELLigence), 80 h. Put shortly:
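Real-time impedance growth kinetics of human T-47D breast cells read 80 h after dosing, gain-of-signal fitted relative to DMSO. Compounds: 1:4 serial series, top final concentration 100 uM, n = 2.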

The nature of assay [2]: ATG_CRE_CIS: Attagene CIS-FACTORIAL HepG2 Assay for human cAMP Responsive Element (CRE) binding protein 3 (AID 2282926). Conditions: HepG2 CRE cis-reporter, Attagene multiplexed mRNA; actives raise or lower the signal. Put shortly: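 Multiplexed transcription-unit reporters transfected into HepG2; 24 h dosing; RT-PCR/capillary electrophoresis fluorescence read-out; bidirectional fit vs DMSO.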

For assay [3], the target named is CCAAT/enhancer-binding protein beta (Homo sapiens) (UniProt P17676). Description: ATG_C_EBP_CIS: Attagene CIS-FACTORIAL HepG2 Assay for human CCAAT/Enhancer Binding Protein (C/EBP) beta (AID 2282927). Conditions: HepG2 Attagene cis-factorial transcription factor reporter; actives raise or lower the signal. Put shortly: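 HepG2, transient MRTU transfection, 24 h treatment. RT-PCR plus CE fluorescence; DMSO negative control, bidirectional fit.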

Assay [4] in a line: ATG_CMV_CIS: Attagene CIS-FACTORIAL HepG2 Assay for human CMV (Internal Marker) (AID 2282928).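 Further: endpoint acts as a background internal control marker rather than a target.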 Conditions: HepG2 CMV promoter reporter, transcription factor profiling; actives raise or lower the signal. Put shortly: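 Endogenous transcription factor activity read in HepG2 via transfected cis-promoter reporter units. After 24 h dosing, reporter mRNA measured by RT-PCR/capillary electrophoresis; gain or loss of signal fit relative to DMSO.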

Assay [5] can be described thus: ATG_DR4_LXR_CIS: Attagene CIS-FACTORIAL HepG2 Assay for human Liver X Receptor (LXR), DR4 submotif (AID 2282929). Conditions: HepG2 Attagene DR4 cis-reporter, mRNA transcription; actives raise or lower the signal. Put shortly: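 Readout: reporter transcript fluorescence after RT-PCR and capillary electrophoresis, fitted bidirectionally against DMSO controls. Human HepG2 liver cells carried transiently transfected multiplexed reporter constructs; endogenous transcription factor activity measured 24 h post-dosing.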

Assay [6] concerns the target Aryl hydrocarbon receptor (Homo sapiens) (UniProt P35869). Description: ATG_Ahr_CIS: Attagene CIS-FACTORIAL HepG2 Assay for human Aryl Hydrocarbon Receptor (Ahr) (AID 2282930). Conditions: HepG2 AhR cis-factorial reporter transcription; actives raise or lower the signal. Put shortly:
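Endogenous factor activity is tracked through cis-promoter reporter units transfected into HepG2 cells. Transcript levels at 24 h are read by fluorescent RT-PCR and capillary electrophoresis, with activity in either direction scored relative to DMSO.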

Assay [7] is described as follows: ATG_AP_1_CIS: Attagene CIS-FACTORIAL HepG2 Assay for human Activator Protein 1 (AP-1) (AID 2282931). Conditions: HepG2 Attagene cis-factorial AP-1 reporter mRNA; actives raise or lower the signal. Put shortly: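 Reporter transcripts were measured 24 h after dosing by RT-PCR and capillary electrophoresis of fluorescent fragments. Cells: HepG2 carrying transfected cis-regulated reporter constructs reading endogenous factor activity. Gain or loss fitted against DMSO.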

Assay [8] is described as follows: ATG_AP_2_CIS: Attagene CIS-FACTORIAL HepG2 Assay for human Activator Protein 2 (AP-2) (AID 2282932). Conditions: HepG2 AP-2 cis-reporter, Attagene transcription factor profiling; actives raise or lower the signal. Put shortly:
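HepG2 cells transiently transfected with cis-element reporter units and exposed for 24 h. Reporter mRNA measured by RT-PCR, FAM labelling, HpaI digestion and capillary electrophoresis. Changes in either direction fitted relative to DMSO.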

Assay [9] in a line: ATG_BRE_CIS: Attagene CIS-FACTORIAL HepG2 Assay for human Bone Morphogenetic Protein (BMP) Response Element (BRE) (AID 2282933). Conditions: HepG2 BMP response element reporter, Attagene transcription factor profiling; actives raise or lower the signal. Put shortly:
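Multiplexed cis-reporter assay, HepG2, 24 h exposure. mRNA from reporter units quantified via RT-PCR/CE; DMSO baseline; bidirectional curve fit.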

Assay [10] addresses Retinoic acid receptor alpha (Homo sapiens) (UniProt P10276). Description: ATG_DR5_RAR_CIS: Attagene CIS-FACTORIAL HepG2 Assay for human Retinoic Acid Receptor Alpha (RARE), DR5 submotif (AID 2282934).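 On AC50: reporter responds to endogenous RAR alpha beta and gamma in HepG2 not RARA alone.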 Conditions: HepG2 Attagene cis-factorial RARE DR5 reporter, mRNA; actives raise or lower the signal. Put shortly:
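After 24 h of chemical exposure, transiently transfected HepG2 cells were lysed for total RNA; the DR5-regulated reporter transcript was quantified via RT-PCR and capillary electrophoresis, with activity fitted bidirectionally against DMSO.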

The target of assay [11] is Transcription factor E2F1 (Homo sapiens) (UniProt Q01094). Description: ATG_E2F_CIS: Attagene CIS-FACTORIAL HepG2 Assay for human E2F Transcription Factor 1 (AID 2282935). Conditions: HepG2 Attagene cis-reporter, E2F reporter RNA transcripts; actives raise or lower the signal. Put shortly: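 Endogenous E2F1 activity read through cis-promoter reporter units transfected into HepG2. After 24 h compound treatment, reporter mRNA measured by RT-PCR, HpaI digestion and capillary electrophoresis. Bidirectional fit versus DMSO.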

A short description of assay [12]: ATG_E_Box_CIS: Attagene CIS-FACTORIAL HepG2 Assay for human Enhancer Box (E-box) (AID 2282936). Conditions: HepG2 E-box cis-reporter transcription, actives raise or lower the signal. Put shortly:
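HepG2 cells transiently transfected with multiplexed cis-element reporter units, dosed 24 h; reporter mRNA quantified by RT-PCR, 6-FAM labelling, HpaI digestion and capillary electrophoresis. E-box (USF1) signal fitted bidirectionally vs DMSO.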

Assay [13] is described as follows: ATG_M_61_CIS: Attagene CIS-FACTORIAL HepG2 Assay for M61 Transcription Factor (Internal Marker) (AID 2282937). Conditions: HepG2 Attagene CIS-FACTORIAL M61 internal marker reporter; actives raise or lower the signal. Put shortly: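 Readout: fluorescent reporter mRNA fragments resolved by capillary electrophoresis after RT-PCR. Transiently transfected human HepG2 cells carried MRTU constructs reporting endogenous TF activity; 24 h chemical exposure; gain or loss of signal fitted relative to DMSO.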

Assay [14] in a line: ATG_EGR_CIS: Attagene CIS-FACTORIAL HepG2 Assay for human Early Growth Response 1 (EGR1) (AID 2282938). Conditions: HepG2 Attagene CIS-FACTORIAL EGR reporter mRNA; actives raise or lower the signal. Put shortly: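 Read-out: fluorescent reporter-mRNA fragments resolved by capillary electrophoresis after RT-PCR, 24 h post-dose in transiently transfected HepG2. Endogenous transcription-factor activity reported via cis-element-regulated reporter units; gain or loss fitted relative to DMSO.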

The nature of assay [15]: ATG_M_19_CIS: Attagene CIS-FACTORIAL HepG2 Assay for M19 Transcription Factor (Internal Marker) (AID 2282939). Conditions: HepG2 Attagene CIS-FACTORIAL M19 internal marker reporter; actives raise or lower the signal. Put shortly: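 Signals come from fluorescence of labelled reporter-specific PCR fragments resolved by capillary electrophoresis, following 24 h treatment of HepG2 cells transfected with cis-promoter reporter units; activity was fitted in both directions relative to DMSO.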

Assay [16] is described as follows: ATG_ERE_CIS: Attagene CIS-FACTORIAL HepG2 Assay for Estrogen Response Element (ERE) (AID 2282940). Conditions: HepG2 ERE cis-reporter, Attagene RNA transcript; actives raise or lower the signal. Put shortly:
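Fluorescence of capillary-separated, FAM-labelled reporter cDNA fragments indicates reporter mRNA levels in HepG2 cells exposed to chemicals for 24 h. Transient transfection with cis-regulated units; data fitted in both directions against DMSO.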

Assay [17] in a line: ATG_Ets_CIS: Attagene CIS-FACTORIAL HepG2 Assay for human Erythroblast Transformation Specific (ETS) (AID 2282941). Conditions: HepG2 ETS cis-reporter transcription, actives raise or lower the signal. Put shortly:
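Steps: transfect HepG2 with multiple reporter units; treat compound 24 h; isolate RNA, DNase-treat, reverse-transcribe; PCR-amplify, label with 6-FAM, digest with HpaI; separate by capillary electrophoresis. Activity fitted both directions versus DMSO.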

Assay [18] deals with Hepatocyte nuclear factor 3-beta (Homo sapiens) (UniProt Q9Y261). Description: ATG_FoxA2_CIS: Attagene CIS-FACTORIAL HepG2 Assay for human Forkhead box A2 (FOXA2) (AID 2282942). Conditions: HepG2 cis-reporter transcription factor activity, 24 h; actives raise or lower the signal. Put shortly: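 Readout: fluorescent reporter transcripts resolved by capillary electrophoresis after RT-PCR. Transiently transfected HepG2, 24 h compound exposure, endogenous TF activity at cis promoter elements. Gain or loss of signal fitted relative to DMSO.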

A short description of assay [19]: ATG_FoxO_CIS: Attagene CIS-FACTORIAL HepG2 Assay for human Forkhead box O (FoxO) (AID 2282943). Conditions: HepG2 Attagene cis-reporter, FoxO element, mRNA; actives raise or lower the signal. Put shortly: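 Transfected HepG2 reporter cells exposed to test chemical for 24 h; reporter RNA measured by reverse transcription, PCR and fluorescent capillary electrophoresis; curves fitted for increases and decreases against DMSO.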

The nature of assay [20]: ATG_GATA_CIS: Attagene CIS-FACTORIAL HepG2 Assay for human GATA Binding Protein (AID 2282944). Conditions: HepG2 GATA cis-element reporter, Attagene multiplex mRNA; actives raise or lower the signal. Put shortly:
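After transfecting HepG2 cells with multiple cis-regulated reporter units, chemicals are dosed for 24 h; isolated RNA undergoes RT-PCR and fluorescent labeling before capillary electrophoresis, with activity expressed against DMSO.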

Here are results for 6 molecules from PubChem BioAssay (EPA / NIEHS).

Structures are written as SMILES. Records with an inconclusive call do not appear. Activity calls are given as the source filed them. How the source made its calls, unless noted: active means hit-call score of the fitted dose curve at least 0.9, where 1 is the maximum; inactive means score below 0.9.

Chain of Retinoic acid receptor alpha (Homo sapiens) (P10276 whole entry, looked up): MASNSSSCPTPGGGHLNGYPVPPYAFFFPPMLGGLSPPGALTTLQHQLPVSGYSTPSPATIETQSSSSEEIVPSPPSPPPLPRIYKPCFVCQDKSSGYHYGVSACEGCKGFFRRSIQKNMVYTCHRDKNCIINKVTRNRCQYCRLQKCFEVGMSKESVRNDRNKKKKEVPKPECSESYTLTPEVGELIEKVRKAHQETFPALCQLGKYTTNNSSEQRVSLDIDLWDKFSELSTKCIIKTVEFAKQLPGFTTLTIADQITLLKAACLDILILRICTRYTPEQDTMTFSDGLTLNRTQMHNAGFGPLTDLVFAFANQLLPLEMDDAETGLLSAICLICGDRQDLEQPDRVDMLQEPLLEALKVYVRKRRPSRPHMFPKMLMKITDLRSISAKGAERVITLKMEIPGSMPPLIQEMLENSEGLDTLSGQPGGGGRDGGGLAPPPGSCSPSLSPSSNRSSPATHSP
Chain of Hepatocyte nuclear factor 3-beta (Homo sapiens) (Q9Y261 whole entry, looked up): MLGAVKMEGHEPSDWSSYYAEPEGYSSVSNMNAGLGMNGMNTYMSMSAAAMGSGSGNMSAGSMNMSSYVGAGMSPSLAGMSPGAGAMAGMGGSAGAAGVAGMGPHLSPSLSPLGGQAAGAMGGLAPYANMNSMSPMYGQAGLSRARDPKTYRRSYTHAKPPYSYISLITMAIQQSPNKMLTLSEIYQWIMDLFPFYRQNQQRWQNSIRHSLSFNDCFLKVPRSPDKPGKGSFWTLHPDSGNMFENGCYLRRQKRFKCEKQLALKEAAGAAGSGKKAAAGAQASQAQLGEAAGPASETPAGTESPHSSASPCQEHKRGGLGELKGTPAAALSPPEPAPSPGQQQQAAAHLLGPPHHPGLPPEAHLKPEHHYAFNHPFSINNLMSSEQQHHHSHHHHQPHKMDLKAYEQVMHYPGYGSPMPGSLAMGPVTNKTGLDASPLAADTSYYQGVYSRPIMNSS
Chain of Aryl hydrocarbon receptor (Homo sapiens) (P35869 whole entry, looked up): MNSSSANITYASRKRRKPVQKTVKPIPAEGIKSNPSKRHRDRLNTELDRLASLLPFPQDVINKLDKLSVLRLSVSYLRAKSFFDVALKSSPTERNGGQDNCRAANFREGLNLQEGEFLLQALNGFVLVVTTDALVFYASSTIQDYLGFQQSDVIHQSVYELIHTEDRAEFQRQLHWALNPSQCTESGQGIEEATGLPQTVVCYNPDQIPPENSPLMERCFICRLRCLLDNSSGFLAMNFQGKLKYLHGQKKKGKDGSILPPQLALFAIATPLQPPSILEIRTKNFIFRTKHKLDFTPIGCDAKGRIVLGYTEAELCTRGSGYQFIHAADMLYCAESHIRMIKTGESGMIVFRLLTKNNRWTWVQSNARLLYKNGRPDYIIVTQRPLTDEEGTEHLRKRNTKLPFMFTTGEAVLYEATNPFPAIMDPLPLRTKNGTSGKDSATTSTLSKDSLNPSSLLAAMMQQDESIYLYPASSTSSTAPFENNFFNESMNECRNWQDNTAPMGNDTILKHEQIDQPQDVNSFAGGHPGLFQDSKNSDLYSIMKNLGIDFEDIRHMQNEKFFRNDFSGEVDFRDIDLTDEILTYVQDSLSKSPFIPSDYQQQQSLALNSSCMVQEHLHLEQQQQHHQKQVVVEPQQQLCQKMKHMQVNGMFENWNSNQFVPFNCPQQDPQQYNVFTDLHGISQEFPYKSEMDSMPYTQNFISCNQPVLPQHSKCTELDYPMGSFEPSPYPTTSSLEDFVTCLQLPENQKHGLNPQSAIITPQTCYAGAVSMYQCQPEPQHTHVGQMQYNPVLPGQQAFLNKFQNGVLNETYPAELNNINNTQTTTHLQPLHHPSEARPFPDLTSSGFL
Chain of Transcription factor E2F1 (Homo sapiens) (Q01094 whole entry, looked up): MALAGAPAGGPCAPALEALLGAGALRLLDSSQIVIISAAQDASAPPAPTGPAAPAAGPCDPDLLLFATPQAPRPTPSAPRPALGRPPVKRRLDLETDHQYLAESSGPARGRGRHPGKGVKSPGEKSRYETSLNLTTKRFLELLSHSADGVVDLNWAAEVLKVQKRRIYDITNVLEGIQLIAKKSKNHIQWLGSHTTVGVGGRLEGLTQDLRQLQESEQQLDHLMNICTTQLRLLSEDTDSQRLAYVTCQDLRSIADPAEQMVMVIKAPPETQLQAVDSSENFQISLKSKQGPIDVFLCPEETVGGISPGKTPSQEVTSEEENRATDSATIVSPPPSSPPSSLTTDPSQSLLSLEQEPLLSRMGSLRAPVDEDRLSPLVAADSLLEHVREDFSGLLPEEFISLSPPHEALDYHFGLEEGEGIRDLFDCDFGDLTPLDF
Chain of CCAAT/enhancer-binding protein beta (Homo sapiens) (P17676 whole entry, looked up): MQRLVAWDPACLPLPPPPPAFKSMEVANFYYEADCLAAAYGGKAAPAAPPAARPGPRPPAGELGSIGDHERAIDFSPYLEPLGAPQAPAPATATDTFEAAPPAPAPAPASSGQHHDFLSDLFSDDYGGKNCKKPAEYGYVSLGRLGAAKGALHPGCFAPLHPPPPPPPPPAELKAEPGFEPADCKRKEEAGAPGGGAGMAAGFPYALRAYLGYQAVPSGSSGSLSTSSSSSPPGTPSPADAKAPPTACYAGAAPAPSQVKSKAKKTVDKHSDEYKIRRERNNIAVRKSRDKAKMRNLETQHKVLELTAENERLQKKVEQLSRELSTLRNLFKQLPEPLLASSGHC

For `O=S(=O)(O)c1ccc(Cl)cc1`, the molecule was called inactive in assay [1], in [2], in assay [3], in assay [4], in [5] and in assay [6]. The molecule was classed as inactive in assay [7], in assay [8], in assay [9], in assay [10], in assay [11] and in [12]. The outcome in assay [13], in assay [14], in assay [15], in assay [16], in [17] and in assay [18] was inactive. The call in [19] and in assay [20] was inactive.
By AC50 is commonly meant the concentration at which the activity in the assay is half-maximal. With `Cc1ccc([N+](=O)[O-])c(C)c1`, the AC50 in assay [1] is 22.4 µM (active). The result in assay [2], in assay [3], in [4], in [5], in assay [6] and in assay [7] was inactive. For the same molecule, the outcome in assay [8], in [9], in assay [10], in [11], in [12] and in [13] was inactive. Also, the molecule was classed as inactive in assay [14], in assay [15], in [16], in [17], in [18] and in [19]. In addition, in [20], the call was inactive.
Take `Cc1ccc(S(=O)(=O)C(I)I)cc1`: the call in [1], in assay [3], in assay [4], in [5], in assay [9] and in assay [11] was inactive. Moreover, the outcome in assay [13], in assay [14], in assay [15] and in assay [16] was inactive. Also, the AC50 in [2] is 8.93 µM (active); in assay [6], 27.5 µM (active); in assay [7], 51.7 µM (active); in assay [8], 13.1 µM (active); in assay [10], 8.88 µM (active); in assay [12], 24.3 µM (active). Further, the AC50 in [17] is 8.59 µM (active); in [18], 43.7 µM (active); in assay [19] it was 5.14 µM (active); in [20] it was 8.85 µM (active).
For `CC(C)(C)C(=O)C1C(=O)c2ccccc2C1=O`, the AC50 in assay [1] is 10.4 µM (active); in [2], 57.9 µM (active); in assay [4], 30.1 µM (active); in assay [6] it was 34.6 µM (active); in [7], 30.3 µM (active); in [10], 31.9 µM (active). The outcome in [3], in assay [5], in [8], in [9], in [11] and in [12] was inactive. The call in assay [13], in assay [14], in assay [15], in [16], in [17] and in assay [18] was inactive. The result in [19] and in assay [20] was inactive.
As to `CC(C)(C)c1cc(CCC(=O)NCCCCCCNC(=O)CCc2cc(C(C)(C)C)c(O)c(C(C)(C)C)c2)cc(C(C)(C)C)c1O`, the AC50 in assay [1] is 50 µM (active). The outcome in [2], in assay [3], in assay [4], in assay [5], in assay [6] and in [7] was inactive. Moreover, the molecule was called inactive in assay [8], in assay [9], in assay [10], in assay [11], in assay [12] and in [13]. In addition, the result in assay [14], in assay [15], in [16], in [17], in assay [18] and in [19] was inactive. The molecule was classed as inactive in [20].
`CCN(CC)c1ccc2c(c1)Oc1cc(N(CC)CC)ccc1C21OC(=O)c2ccccc21`: the molecule was classed as inactive in [1], in assay [2], in assay [3], in assay [4], in assay [5] and in [7]. Also, the molecule was called inactive in assay [8], in assay [9], in [10], in assay [11], in assay [12] and in [13]. Further, the molecule was classed as inactive in assay [14], in assay [15], in assay [16], in assay [17], in [18] and in assay [19]. For the same molecule, in [20], the outcome was inactive. Also, the AC50 in [6] was 7.41 µM (active).
